Laboratory results published in article PMC7862700, “An all-to-all approach to the identification of sequence-specific readers for epigenetic DNA modifications on cytosine”.

Tests used:
Assay in all cases: DAPPL (digital affinity profiling via proximity ligation, sequencing); 10 mM Tris-HCl pH 7.5, 50 mM NaCl, 1 mM DTT, 4% glycerol, room temperature, 30 min; GST-TFs on glutathione beads, 16-mer random dsDNA library, 0.1% formaldehyde crosslink after washing; high values mean tight binding
Conditions in all cases: protein: recombinant; tags: N-terminal GST; dsDNA, one strand shown
ELF1 = ELF1 (Homo sapiens, UniProt P32519 1-619)
ELF1, sequence (P32519 whole entry, the tested form may be a part): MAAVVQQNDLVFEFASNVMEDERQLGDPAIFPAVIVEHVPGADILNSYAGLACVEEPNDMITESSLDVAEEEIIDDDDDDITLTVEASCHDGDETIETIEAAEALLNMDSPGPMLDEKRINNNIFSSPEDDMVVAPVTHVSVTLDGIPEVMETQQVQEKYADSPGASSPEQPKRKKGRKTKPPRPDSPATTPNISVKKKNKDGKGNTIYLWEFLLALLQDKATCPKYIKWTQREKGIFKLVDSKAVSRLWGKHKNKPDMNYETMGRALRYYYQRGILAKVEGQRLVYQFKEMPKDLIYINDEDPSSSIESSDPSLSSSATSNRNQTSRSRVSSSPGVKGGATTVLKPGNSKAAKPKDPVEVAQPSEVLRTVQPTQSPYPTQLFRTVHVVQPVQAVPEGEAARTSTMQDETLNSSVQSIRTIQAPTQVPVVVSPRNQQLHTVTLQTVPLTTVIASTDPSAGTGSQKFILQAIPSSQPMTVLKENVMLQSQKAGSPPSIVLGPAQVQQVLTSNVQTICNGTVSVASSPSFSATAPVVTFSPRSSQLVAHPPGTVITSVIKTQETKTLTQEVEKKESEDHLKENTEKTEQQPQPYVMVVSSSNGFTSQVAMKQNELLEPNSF
Method in brief: (§1)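 A tag-only sample was pooled with DNA-barcoded human transcription factors that had been expressed in yeast as GST fusions and captured on glutathione beads. The pools were incubated for 30 min at room temperature with 200 nmole of a random double-stranded 16-mer DNA library in Tris/NaCl/DTT/glycerol buffer, then washed, crosslinked with 0.1% formaldehyde, proximity-ligated (BsaI/T4 ligase, 1 h, 37 °C), PCR-amplified and sequenced on an Illumina NextSeq500. Binding signal is each hexamer's read frequency for a factor divided by its frequency for the tag-only sample.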

FEV = target: T1, FEV (Homo sapiens, UniProt Q99581 1-238)
T1 sequence: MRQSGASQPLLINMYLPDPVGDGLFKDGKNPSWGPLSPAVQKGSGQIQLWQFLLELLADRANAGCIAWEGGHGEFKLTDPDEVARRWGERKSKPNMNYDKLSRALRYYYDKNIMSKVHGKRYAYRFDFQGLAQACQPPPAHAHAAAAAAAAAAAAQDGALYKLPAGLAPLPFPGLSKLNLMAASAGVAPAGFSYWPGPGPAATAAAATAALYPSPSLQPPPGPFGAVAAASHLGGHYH
Method in brief: as §1

ETV5 = ETV5 (Homo sapiens, UniProt P41161 1-510)
ETV5, sequence (P41161 whole entry): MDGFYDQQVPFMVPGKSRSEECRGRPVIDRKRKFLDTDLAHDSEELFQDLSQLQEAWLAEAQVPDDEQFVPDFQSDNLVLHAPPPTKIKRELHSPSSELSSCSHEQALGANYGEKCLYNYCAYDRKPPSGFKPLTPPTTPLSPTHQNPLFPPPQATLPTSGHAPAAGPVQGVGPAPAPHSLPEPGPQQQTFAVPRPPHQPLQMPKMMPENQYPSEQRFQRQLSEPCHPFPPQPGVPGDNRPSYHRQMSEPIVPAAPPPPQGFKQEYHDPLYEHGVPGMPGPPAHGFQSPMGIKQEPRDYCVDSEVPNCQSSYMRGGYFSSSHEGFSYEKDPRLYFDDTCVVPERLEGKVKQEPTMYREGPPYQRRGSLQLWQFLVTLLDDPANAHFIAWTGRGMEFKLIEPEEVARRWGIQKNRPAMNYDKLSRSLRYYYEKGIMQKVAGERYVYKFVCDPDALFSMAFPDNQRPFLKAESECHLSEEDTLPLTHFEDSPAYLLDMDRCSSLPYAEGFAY
Method in brief: as §1

ELF4 = ELF4 (Homo sapiens, UniProt Q99607 1-663)
ELF4, sequence (Q99607 whole entry): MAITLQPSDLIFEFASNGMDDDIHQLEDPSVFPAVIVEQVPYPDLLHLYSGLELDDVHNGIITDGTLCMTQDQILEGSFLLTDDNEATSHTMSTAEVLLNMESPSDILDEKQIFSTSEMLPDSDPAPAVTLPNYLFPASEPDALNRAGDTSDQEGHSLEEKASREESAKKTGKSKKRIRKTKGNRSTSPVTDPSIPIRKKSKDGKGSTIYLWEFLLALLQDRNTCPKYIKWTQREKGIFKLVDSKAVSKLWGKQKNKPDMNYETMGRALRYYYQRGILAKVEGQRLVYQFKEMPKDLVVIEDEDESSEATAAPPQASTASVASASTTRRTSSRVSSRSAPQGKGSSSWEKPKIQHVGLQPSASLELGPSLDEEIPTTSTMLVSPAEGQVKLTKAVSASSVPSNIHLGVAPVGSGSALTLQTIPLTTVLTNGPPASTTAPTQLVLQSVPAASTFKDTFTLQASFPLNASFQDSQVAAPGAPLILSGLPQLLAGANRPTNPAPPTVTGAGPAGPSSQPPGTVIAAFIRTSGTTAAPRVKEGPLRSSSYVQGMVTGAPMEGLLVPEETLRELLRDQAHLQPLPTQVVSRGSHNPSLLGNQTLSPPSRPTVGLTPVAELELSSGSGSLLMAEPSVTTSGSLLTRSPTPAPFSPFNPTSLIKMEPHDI
Method in brief: as §1

ELK4 = target: T2, ELK4 (Homo sapiens, UniProt P28324-2 1-405)
T2 sequence: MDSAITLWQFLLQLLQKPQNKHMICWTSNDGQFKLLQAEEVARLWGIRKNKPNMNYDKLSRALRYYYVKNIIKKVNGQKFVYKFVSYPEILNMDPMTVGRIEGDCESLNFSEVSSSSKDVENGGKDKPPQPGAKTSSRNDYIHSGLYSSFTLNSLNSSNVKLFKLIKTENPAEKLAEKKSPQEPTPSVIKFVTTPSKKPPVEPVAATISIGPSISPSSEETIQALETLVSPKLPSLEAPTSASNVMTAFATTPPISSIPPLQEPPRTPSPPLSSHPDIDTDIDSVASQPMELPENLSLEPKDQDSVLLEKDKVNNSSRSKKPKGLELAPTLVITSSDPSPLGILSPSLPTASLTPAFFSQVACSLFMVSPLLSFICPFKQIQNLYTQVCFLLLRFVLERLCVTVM
Method in brief: as §1

ETV3L = target: T3, ETV3L (Homo sapiens, UniProt Q6ZN32 1-361)
T3 sequence: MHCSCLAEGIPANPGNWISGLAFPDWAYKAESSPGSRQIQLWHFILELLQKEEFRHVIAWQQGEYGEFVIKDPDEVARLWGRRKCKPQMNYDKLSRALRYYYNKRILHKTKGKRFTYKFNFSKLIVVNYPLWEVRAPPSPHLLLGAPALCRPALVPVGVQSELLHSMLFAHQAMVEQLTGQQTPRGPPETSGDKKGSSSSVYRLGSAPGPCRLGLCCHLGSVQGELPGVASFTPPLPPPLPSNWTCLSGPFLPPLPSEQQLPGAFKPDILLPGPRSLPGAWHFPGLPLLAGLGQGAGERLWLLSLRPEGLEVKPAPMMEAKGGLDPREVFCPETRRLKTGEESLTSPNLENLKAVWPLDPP
Method in brief: as §1

ETS2 = target: T4, ETS2 (Homo sapiens, UniProt P15036 1-469)
T4 sequence: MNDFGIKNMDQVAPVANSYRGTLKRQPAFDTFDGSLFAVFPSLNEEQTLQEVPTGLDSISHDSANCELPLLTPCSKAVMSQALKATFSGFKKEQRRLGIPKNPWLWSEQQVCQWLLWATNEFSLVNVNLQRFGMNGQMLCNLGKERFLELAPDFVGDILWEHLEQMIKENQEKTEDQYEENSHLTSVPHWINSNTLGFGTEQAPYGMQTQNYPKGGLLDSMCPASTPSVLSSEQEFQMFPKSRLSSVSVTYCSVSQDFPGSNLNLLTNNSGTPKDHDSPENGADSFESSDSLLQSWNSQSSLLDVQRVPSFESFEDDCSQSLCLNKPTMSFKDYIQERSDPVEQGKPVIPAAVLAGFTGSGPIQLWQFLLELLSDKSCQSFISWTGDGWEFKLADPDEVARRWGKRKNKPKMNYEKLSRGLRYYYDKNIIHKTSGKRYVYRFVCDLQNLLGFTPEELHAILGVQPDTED
Method in brief: as §1

ETV6 = ETV6 (Homo sapiens, UniProt P41212 1-452)
ETV6, sequence (P41212 whole entry): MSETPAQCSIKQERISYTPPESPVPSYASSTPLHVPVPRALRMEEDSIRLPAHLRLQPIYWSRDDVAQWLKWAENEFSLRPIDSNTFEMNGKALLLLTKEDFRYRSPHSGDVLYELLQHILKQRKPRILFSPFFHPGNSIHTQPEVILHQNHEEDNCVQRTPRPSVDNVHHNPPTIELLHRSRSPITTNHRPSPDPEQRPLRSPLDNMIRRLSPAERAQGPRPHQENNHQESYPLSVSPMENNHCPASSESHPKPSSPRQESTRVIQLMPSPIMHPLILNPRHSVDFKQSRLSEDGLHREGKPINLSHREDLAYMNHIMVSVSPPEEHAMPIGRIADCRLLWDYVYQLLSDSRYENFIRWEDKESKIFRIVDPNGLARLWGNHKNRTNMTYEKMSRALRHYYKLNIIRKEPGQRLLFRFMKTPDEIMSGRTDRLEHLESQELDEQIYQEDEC
Method in brief: as §1

ELK1 = target: T5, ELK1 (Homo sapiens, UniProt P19419 1-428)
T5 sequence: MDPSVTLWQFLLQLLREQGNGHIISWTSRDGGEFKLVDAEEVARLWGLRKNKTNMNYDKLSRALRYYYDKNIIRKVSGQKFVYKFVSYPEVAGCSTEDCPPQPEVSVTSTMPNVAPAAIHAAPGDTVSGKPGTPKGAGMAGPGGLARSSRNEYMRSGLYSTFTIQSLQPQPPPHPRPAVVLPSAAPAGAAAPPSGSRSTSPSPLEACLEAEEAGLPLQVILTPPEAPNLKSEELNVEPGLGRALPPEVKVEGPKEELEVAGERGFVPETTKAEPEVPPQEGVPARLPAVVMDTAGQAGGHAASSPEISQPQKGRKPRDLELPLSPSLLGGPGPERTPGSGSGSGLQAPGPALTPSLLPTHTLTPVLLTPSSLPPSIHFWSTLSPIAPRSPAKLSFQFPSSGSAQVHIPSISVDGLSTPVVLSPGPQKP
Method in brief: as §1

GABPA = target: T6, GABPA (Homo sapiens, UniProt Q06546 1-454)
T6 sequence: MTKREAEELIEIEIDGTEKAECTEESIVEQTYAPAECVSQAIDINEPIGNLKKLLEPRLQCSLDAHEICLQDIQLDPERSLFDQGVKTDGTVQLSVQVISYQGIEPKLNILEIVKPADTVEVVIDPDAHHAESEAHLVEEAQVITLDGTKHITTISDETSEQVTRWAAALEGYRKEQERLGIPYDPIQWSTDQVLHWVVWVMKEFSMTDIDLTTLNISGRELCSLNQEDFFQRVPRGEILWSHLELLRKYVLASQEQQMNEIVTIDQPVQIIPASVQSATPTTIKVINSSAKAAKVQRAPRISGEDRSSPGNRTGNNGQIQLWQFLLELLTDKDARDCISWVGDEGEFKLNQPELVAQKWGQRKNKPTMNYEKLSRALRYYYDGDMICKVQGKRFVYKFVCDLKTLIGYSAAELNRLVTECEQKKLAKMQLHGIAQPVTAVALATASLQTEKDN
Method in brief: as §1

ERG = target: T7, ERG (Homo sapiens, UniProt P11308 1-479)
T7 sequence: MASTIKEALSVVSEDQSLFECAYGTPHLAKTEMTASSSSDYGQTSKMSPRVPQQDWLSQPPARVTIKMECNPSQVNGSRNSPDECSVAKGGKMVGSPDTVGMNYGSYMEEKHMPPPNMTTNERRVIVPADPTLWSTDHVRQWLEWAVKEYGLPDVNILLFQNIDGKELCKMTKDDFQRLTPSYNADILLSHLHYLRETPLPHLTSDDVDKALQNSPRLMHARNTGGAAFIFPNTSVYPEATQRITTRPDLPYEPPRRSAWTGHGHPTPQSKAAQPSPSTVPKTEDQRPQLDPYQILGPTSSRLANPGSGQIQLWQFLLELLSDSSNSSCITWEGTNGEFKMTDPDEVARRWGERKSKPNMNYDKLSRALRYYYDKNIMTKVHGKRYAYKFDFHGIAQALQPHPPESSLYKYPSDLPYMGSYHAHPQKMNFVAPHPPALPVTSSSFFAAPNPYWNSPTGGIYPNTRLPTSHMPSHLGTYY
Method in brief: as §1

ETV2 = target: T8, ETV2 (Homo sapiens, UniProt O00321 1-342)
T8 sequence: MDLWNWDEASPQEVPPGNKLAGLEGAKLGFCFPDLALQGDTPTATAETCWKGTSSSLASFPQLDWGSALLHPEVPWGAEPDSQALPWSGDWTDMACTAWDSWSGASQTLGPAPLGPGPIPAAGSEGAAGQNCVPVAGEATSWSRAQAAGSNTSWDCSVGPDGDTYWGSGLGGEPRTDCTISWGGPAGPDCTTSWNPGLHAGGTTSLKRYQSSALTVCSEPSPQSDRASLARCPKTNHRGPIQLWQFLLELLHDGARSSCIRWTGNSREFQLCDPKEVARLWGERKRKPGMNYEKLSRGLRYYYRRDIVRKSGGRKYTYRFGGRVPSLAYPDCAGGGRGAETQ
Method in brief: as §1

ERF = target: T9, ERF (Homo sapiens, UniProt P50548 1-548)
T9 sequence: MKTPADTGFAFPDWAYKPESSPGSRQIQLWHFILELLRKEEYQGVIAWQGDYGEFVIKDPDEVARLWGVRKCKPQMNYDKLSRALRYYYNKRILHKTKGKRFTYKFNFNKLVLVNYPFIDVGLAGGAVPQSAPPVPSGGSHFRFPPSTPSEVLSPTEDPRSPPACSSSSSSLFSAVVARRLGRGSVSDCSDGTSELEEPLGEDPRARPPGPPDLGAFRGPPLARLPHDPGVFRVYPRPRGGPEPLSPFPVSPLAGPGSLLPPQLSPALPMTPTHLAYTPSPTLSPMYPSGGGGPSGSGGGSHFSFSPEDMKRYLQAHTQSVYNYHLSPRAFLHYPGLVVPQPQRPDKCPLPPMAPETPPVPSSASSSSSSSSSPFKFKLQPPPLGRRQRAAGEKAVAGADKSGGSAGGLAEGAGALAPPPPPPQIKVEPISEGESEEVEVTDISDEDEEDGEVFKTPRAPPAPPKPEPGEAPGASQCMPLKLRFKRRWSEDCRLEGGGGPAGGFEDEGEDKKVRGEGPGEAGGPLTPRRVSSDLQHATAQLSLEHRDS
Method in brief: as §1

SPDEF = target: T10, SPDEF (Homo sapiens, UniProt O95238 1-335)
T10 sequence: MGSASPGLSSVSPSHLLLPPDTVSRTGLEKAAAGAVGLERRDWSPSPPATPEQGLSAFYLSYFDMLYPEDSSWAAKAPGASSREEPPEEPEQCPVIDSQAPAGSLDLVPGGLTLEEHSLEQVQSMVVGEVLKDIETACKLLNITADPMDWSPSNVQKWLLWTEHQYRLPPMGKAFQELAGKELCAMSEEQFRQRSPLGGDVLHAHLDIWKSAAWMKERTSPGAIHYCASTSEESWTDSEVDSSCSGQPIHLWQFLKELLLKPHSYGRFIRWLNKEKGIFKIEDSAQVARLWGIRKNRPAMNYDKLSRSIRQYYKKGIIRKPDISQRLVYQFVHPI
Method in brief: as §1

ETV7 = target: T11, ETV7 (Homo sapiens, UniProt Q9Y603 1-341)
T11 sequence: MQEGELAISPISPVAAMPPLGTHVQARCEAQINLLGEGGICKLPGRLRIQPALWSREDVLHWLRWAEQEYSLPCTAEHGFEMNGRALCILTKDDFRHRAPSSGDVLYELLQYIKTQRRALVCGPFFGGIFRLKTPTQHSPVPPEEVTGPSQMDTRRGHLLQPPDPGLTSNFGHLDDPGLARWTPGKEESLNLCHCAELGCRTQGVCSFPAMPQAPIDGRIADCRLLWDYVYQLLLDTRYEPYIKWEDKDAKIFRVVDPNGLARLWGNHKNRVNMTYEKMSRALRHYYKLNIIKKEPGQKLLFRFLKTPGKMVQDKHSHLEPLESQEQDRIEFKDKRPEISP
Method in brief: as §1

ETV3 = target: T12, ETV3 (Homo sapiens, UniProt P41162-2 1-143)
T12 sequence: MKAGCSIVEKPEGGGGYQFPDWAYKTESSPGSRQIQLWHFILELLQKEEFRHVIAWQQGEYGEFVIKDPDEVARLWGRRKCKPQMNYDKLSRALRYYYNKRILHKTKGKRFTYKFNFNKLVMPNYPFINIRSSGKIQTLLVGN
Method in brief: as §1

Row | Sequence | binding signal (ELF1) | binding signal (FEV) | binding signal (ETV5) | binding signal (ELF4) | binding signal (ELK4) | binding signal (ETV3L) | binding signal (ETS2) | binding signal (ETV6) | binding signal (ELK1) | binding signal (GABPA) | binding signal (ERG) | binding signal (ETV2) | binding signal (ERF) | binding signal (SPDEF) | binding signal (ETV7) | binding signal (ETV3)
1 | TGGGCA | 1.06 fold enrichment (6-mer frequency, TF over GST control) | 1.01 fold enrichment (6-mer frequency, TF over GST control) | 1.04 fold enrichment (6-mer frequency, TF over GST control) | 1.04 fold enrichment (6-mer frequency, TF over GST control) | 1.06 fold enrichment (6-mer frequency, TF over GST control) | 1.04 fold enrichment (6-mer frequency, TF over GST control) | 1.04 fold enrichment (6-mer frequency, TF over GST control) | 1.02 fold enrichment (6-mer frequency, TF over GST control) | – | – | – | – | – | – | – | –
2 | CGTTGT | 1.04 fold enrichment (6-mer frequency, TF over GST control) | – | 1.01 fold enrichment (6-mer frequency, TF over GST control) | – | 1.14 fold enrichment (6-mer frequency, TF over GST control) | 1.18 fold enrichment (6-mer frequency, TF over GST control) | – | 1 fold enrichment (6-mer frequency, TF over GST control) | 1.09 fold enrichment (6-mer frequency, TF over GST control) | 1 fold enrichment (6-mer frequency, TF over GST control) | 1.02 fold enrichment (6-mer frequency, TF over GST control) | 1.13 fold enrichment (6-mer frequency, TF over GST control) | 1.03 fold enrichment (6-mer frequency, TF over GST control) | 1.05 fold enrichment (6-mer frequency, TF over GST control) | 1.1 fold enrichment (6-mer frequency, TF over GST control) | 1.07 fold enrichment (6-mer frequency, TF over GST control)
